Assay results: publication PMC7862700, “An all-to-all approach to the identification of sequence-specific readers for epigenetic DNA modifications on cytosine”

Key:
Assay in all cases: DAPPL (digital affinity profiling via proximity ligation, sequencing); 10 mM Tris-HCl pH 7.5, 50 mM NaCl, 1 mM DTT, 4% glycerol, room temperature, 30 min; GST-TFs on glutathione beads, 16-mer random dsDNA library, 0.1% formaldehyde crosslink after washing; high values mean tight binding
FLI1 = molecular target: T1, FLI1 (Homo sapiens, UniProt Q01543 1-452); conditions: protein: recombinant; tags: N-terminal GST; dsDNA, one strand shown
T1 sequence: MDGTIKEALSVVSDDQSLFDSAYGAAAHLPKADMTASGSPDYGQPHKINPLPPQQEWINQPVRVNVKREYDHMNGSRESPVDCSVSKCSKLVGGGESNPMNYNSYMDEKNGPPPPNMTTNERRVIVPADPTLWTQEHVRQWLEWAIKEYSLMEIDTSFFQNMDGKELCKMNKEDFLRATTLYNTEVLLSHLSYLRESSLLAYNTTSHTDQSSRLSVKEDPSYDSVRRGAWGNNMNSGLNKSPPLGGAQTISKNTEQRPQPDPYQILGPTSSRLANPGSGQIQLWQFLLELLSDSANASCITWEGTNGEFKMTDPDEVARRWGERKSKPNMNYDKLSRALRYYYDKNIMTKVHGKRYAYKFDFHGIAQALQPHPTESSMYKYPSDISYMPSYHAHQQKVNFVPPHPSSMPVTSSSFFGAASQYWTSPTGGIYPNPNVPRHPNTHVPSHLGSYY
How it was run: (§1)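 Yeast served to express human transcription factors as GST fusions, which were then captured on glutathione beads and labelled with DNA barcodes. Pooled with a tag-only sample, they were incubated with 200 nmole of a 16-mer random double-stranded DNA library for 30 min at room temperature in Tris/NaCl/DTT/glycerol buffer, washed, crosslinked with 0.1% formaldehyde, ligated by proximity, amplified by PCR and sequenced. Dividing each hexamer's read frequency for a factor by its frequency for the tag-only sample gives the binding signal.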

ELK1 = molecular target: T2, ELK1 (Homo sapiens, UniProt P19419 1-428); conditions: protein: recombinant; tags: N-terminal GST; dsDNA, one strand shown
T2 sequence: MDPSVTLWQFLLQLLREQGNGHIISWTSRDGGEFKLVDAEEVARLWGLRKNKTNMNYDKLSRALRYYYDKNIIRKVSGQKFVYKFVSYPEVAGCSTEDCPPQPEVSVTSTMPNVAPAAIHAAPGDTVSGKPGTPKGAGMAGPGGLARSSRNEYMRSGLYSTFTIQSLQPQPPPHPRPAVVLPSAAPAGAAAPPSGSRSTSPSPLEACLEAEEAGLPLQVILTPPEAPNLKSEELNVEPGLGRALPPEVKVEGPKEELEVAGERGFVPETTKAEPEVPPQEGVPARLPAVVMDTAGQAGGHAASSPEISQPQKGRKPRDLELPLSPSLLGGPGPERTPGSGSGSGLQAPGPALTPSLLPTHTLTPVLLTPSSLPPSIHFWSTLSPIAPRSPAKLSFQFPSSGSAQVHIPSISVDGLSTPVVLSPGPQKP
How it was run: as §1

GABPA = molecular target: T3, GABPA (Homo sapiens, UniProt Q06546 1-454); conditions: protein: recombinant; tags: N-terminal GST; dsDNA, one strand shown
T3 sequence: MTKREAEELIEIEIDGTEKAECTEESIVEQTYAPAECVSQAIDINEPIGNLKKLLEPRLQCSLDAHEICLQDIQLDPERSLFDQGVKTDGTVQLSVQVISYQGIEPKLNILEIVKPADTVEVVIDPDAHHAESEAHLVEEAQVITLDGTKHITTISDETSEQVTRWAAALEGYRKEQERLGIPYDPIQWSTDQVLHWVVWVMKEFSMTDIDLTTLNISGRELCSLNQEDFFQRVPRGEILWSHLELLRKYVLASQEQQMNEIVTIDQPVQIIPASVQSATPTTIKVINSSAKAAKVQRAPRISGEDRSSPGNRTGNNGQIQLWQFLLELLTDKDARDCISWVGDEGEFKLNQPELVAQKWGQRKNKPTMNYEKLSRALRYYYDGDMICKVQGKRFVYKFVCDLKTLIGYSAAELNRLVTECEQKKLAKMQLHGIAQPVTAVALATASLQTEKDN
How it was run: as §1

ERG = molecular target: T4, ERG (Homo sapiens, UniProt P11308 1-479); conditions: protein: recombinant; tags: N-terminal GST; dsDNA, one strand shown
T4 sequence: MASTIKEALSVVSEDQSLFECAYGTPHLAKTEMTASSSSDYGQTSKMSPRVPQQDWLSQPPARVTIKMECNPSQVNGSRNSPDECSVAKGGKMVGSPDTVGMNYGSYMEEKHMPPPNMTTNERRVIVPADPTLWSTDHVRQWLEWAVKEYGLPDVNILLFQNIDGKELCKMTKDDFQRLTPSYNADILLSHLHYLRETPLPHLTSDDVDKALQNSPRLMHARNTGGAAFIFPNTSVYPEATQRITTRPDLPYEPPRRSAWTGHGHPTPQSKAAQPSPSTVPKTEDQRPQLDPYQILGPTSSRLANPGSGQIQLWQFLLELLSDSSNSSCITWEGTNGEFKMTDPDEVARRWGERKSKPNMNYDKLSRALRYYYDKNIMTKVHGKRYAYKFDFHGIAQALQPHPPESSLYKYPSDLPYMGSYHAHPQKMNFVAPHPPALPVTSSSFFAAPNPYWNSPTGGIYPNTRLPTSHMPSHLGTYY
How it was run: as §1

ELF1 = ELF1 (Homo sapiens, UniProt P32519 1-619); conditions: protein: recombinant; tags: N-terminal GST; dsDNA, one strand shown
Chain of ELF1 (P32519 whole entry): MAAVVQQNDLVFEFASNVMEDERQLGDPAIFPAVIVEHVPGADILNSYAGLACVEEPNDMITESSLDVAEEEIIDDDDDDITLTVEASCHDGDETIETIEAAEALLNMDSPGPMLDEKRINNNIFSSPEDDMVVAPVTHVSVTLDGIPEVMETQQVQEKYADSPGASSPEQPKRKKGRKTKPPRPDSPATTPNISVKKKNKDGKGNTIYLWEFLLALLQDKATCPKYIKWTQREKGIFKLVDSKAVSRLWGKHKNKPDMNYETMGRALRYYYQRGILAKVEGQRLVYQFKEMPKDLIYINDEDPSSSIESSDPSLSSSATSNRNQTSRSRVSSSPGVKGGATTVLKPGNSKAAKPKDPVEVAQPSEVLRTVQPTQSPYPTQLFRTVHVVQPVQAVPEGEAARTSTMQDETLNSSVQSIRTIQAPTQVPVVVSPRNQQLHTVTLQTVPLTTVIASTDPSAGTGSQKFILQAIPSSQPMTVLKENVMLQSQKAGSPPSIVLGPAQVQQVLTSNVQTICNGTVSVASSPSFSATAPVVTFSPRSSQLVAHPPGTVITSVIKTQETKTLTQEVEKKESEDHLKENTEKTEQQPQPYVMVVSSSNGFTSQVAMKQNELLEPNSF
How it was run: as §1

EHF = molecular target: T5, EHF (Homo sapiens, UniProt Q9NZC4 1-300); conditions: protein: recombinant; tags: N-terminal GST; dsDNA, one strand shown
T5 sequence: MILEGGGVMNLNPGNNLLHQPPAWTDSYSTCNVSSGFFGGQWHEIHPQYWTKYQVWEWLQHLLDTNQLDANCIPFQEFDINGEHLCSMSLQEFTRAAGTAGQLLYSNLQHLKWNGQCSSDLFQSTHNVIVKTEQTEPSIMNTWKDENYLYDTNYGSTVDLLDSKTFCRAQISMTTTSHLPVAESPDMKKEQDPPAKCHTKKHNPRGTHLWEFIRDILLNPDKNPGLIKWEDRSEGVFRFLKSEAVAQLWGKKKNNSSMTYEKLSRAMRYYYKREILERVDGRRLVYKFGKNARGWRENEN
How it was run: as §1

SPI1 = SPI1 (Homo sapiens, UniProt P17947 1-270); conditions: protein: recombinant; tags: N-terminal GST; dsDNA, one strand shown
How it was run: as §1

SPIB = SPIB (Homo sapiens, UniProt Q01892 1-262); conditions: protein: recombinant; tags: N-terminal GST; dsDNA, one strand shown
Chain of SPIB (Q01892 whole entry): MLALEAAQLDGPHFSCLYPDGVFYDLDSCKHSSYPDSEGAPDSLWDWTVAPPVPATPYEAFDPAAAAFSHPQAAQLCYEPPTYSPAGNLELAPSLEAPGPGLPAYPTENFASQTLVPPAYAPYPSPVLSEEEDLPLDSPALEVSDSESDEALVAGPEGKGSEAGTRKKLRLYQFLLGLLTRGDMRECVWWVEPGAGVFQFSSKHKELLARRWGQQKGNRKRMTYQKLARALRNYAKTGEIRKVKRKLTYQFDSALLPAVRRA
How it was run: as §1

ELK3 = molecular target: T6, ELK3 (Homo sapiens, UniProt P41970 1-407); conditions: protein: recombinant; tags: N-terminal GST; dsDNA, one strand shown
T6 sequence: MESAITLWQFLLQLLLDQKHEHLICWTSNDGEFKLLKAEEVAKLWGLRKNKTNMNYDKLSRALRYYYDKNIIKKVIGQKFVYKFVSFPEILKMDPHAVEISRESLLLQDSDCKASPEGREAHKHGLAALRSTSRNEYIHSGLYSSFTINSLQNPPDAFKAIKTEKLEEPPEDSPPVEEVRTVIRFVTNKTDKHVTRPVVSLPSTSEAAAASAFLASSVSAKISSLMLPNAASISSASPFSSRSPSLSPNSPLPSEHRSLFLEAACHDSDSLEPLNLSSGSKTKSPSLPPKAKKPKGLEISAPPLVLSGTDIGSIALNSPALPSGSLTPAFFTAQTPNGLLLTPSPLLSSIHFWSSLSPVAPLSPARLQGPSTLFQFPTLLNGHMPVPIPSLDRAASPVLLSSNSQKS
How it was run: as §1

FEV = molecular target: T7, FEV (Homo sapiens, UniProt Q99581 1-238); conditions: protein: recombinant; tags: N-terminal GST; dsDNA, one strand shown
T7 sequence: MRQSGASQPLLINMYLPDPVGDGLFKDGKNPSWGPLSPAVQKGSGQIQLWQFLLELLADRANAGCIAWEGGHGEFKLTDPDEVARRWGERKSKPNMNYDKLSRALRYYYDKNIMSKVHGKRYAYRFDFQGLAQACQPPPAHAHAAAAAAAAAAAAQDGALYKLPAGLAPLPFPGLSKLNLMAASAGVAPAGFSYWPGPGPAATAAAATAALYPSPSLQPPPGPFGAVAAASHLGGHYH
How it was run: as §1

ETV5 = ETV5 (Homo sapiens, UniProt P41161 1-510); conditions: protein: recombinant; tags: N-terminal GST; dsDNA, one strand shown
Chain of ETV5 (P41161 whole entry): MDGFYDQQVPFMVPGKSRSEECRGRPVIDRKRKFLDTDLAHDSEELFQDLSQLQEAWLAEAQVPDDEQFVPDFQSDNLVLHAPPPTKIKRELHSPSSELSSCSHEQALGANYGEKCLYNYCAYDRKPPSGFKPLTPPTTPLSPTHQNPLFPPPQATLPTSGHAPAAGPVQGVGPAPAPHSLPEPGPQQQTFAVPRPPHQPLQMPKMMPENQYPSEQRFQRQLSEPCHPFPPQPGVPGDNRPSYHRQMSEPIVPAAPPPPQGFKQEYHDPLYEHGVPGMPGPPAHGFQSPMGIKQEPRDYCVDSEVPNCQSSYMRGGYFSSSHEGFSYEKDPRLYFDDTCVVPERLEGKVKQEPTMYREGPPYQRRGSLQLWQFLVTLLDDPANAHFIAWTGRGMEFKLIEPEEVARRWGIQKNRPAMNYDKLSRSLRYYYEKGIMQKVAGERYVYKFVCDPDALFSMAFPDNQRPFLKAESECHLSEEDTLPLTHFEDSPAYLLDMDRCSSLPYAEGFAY
How it was run: as §1

HSF1 = HSF1 (Homo sapiens, UniProt Q00613 1-529); conditions: protein: recombinant; tags: N-terminal GST; chain copies: 3; dsDNA, one strand shown
Chain of HSF1 (Q00613 whole entry): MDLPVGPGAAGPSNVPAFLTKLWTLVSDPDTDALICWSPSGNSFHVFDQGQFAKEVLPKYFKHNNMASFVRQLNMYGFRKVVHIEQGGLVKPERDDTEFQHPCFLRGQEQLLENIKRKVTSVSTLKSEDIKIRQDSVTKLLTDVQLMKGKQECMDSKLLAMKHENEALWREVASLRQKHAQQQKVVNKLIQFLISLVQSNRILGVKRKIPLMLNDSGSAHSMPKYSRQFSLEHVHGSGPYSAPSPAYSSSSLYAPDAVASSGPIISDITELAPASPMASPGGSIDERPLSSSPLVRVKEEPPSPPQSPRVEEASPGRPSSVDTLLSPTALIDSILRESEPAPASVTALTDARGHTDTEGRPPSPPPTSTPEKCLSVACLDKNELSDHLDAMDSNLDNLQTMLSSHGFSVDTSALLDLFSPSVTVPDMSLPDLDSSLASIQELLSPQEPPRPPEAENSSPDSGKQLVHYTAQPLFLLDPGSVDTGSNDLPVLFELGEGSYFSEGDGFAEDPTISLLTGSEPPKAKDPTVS
How it was run: as §1

SPIC = molecular target: T8, SPIC (Homo sapiens, UniProt Q8N5J4 1-248); conditions: protein: recombinant; tags: N-terminal GST; dsDNA, one strand shown
T8 sequence: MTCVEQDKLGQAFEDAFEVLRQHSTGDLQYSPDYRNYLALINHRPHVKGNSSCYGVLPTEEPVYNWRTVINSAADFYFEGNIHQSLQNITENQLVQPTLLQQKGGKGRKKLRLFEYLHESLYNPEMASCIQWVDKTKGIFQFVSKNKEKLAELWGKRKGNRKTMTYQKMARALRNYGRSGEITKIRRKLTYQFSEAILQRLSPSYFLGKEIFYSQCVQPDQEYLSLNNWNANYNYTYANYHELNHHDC
How it was run: as §1

ELF4 = ELF4 (Homo sapiens, UniProt Q99607 1-663); conditions: protein: recombinant; tags: N-terminal GST; dsDNA, one strand shown
Chain of ELF4 (Q99607 whole entry): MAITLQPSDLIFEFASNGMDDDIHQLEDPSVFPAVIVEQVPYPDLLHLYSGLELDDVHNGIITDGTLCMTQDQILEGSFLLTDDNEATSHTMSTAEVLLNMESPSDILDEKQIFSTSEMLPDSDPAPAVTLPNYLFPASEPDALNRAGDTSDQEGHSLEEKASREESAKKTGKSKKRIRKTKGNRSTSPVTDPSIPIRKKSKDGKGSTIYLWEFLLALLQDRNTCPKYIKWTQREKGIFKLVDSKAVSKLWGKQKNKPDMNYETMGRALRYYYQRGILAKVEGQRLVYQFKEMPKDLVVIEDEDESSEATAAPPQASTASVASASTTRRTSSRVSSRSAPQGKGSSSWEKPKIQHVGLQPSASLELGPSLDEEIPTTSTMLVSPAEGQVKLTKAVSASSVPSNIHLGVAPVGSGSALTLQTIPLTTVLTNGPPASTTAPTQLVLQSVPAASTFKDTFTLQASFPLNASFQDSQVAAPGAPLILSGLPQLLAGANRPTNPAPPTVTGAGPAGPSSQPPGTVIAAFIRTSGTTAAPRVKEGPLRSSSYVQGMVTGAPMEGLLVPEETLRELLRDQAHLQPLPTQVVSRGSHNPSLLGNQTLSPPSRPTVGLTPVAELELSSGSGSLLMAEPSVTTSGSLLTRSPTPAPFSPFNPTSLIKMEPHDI
How it was run: as §1

ELK4 = molecular target: T9, ELK4 (Homo sapiens, UniProt P28324-2 1-405); conditions: protein: recombinant; tags: N-terminal GST; dsDNA, one strand shown
T9 sequence: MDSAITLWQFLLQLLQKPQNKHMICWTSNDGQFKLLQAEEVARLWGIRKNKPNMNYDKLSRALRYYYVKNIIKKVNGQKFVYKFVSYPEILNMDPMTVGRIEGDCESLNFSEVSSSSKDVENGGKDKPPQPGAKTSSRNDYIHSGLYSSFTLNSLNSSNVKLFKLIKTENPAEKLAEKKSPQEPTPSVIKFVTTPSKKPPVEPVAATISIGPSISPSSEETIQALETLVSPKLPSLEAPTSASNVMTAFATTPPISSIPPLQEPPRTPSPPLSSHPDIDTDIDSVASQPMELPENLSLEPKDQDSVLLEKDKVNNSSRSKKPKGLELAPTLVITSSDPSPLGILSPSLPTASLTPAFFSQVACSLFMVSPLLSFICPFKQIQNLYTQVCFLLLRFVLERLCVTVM
How it was run: as §1

ETV2 = molecular target: T10, ETV2 (Homo sapiens, UniProt O00321 1-342); conditions: protein: recombinant; tags: N-terminal GST; dsDNA, one strand shown
T10 sequence: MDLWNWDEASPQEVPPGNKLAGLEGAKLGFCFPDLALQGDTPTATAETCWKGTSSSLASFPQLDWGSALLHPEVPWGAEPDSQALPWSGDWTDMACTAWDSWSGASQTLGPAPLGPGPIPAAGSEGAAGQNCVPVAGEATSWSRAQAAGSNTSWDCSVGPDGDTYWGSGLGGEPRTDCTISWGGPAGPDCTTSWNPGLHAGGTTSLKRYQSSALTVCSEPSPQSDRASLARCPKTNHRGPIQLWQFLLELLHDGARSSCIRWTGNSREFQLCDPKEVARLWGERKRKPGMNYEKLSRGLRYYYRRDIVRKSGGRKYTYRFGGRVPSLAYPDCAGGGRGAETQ
How it was run: as §1

ELF3 = molecular target: T11, ELF3 (Homo sapiens, UniProt P78545 1-371); conditions: protein: recombinant; tags: N-terminal GST; dsDNA, one strand shown
T11 sequence: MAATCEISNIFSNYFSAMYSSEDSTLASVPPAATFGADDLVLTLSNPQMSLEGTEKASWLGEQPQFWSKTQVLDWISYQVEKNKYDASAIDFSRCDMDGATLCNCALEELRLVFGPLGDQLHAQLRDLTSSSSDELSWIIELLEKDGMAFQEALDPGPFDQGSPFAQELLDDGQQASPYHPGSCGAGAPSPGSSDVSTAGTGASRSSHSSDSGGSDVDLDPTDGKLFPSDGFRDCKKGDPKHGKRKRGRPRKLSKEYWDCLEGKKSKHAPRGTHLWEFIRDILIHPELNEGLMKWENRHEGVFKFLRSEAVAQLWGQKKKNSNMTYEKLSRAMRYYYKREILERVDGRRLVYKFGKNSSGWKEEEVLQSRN
How it was run: as §1

CRX = CRX (Homo sapiens, UniProt O43186 1-299); conditions: protein: recombinant; tags: N-terminal GST; dsDNA, one strand shown
Chain of CRX (O43186 whole entry): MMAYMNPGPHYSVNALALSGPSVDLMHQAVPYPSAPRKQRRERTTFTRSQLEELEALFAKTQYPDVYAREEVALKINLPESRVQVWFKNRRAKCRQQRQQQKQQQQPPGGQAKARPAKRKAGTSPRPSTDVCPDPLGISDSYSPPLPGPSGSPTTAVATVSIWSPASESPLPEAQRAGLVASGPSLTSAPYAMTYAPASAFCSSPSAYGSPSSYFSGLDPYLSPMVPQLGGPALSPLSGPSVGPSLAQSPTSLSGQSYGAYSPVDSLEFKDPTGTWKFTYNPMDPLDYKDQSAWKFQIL
How it was run: as §1

ETV1 = ETV1 (Homo sapiens, UniProt P50549 1-477); conditions: protein: recombinant; tags: N-terminal GST; dsDNA, one strand shown
Chain of ETV1 (P50549 whole entry): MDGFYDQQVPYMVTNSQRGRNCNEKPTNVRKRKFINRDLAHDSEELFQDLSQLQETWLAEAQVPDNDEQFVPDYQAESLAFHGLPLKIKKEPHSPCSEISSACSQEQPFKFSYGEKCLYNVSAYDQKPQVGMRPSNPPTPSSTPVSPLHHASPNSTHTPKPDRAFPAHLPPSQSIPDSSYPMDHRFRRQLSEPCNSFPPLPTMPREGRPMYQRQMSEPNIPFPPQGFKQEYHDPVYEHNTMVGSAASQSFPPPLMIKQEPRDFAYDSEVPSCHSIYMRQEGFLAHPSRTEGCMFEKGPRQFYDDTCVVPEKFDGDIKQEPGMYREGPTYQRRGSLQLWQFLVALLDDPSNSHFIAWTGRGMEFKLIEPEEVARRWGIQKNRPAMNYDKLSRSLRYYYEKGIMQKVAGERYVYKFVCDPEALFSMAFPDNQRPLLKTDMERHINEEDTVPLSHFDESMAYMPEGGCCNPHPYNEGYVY
How it was run: as §1

## CTTATT
FLI1
  binding signal: 1.61 fold enrichment (6-mer frequency, TF over GST control)
ELK1
  binding signal: 1.39 fold enrichment (6-mer frequency, TF over GST control)
GABPA
  binding signal: 1.41 fold enrichment (6-mer frequency, TF over GST control)
ERG
  binding signal: 1.53 fold enrichment (6-mer frequency, TF over GST control)
ELF1
  binding signal: 1.5 fold enrichment (6-mer frequency, TF over GST control)
EHF
  binding signal: 1.48 fold enrichment (6-mer frequency, TF over GST control)
SPI1
  binding signal: 1.61 fold enrichment (6-mer frequency, TF over GST control)
SPIB
  binding signal: 1.44 fold enrichment (6-mer frequency, TF over GST control)
ELK3
  binding signal: 1.59 fold enrichment (6-mer frequency, TF over GST control)
FEV
  binding signal: 1.46 fold enrichment (6-mer frequency, TF over GST control)
ETV5
  binding signal: 1.42 fold enrichment (6-mer frequency, TF over GST control)
HSF1
  binding signal: 1.87 fold enrichment (6-mer frequency, TF over GST control)
SPIC
  binding signal: 1.62 fold enrichment (6-mer frequency, TF over GST control)
ELF4
  binding signal: 1.43 fold enrichment (6-mer frequency, TF over GST control)
ELK4
  binding signal: 1.49 fold enrichment (6-mer frequency, TF over GST control)
ETV2
  binding signal: 1.5 fold enrichment (6-mer frequency, TF over GST control)
ELF3
  binding signal: 1.51 fold enrichment (6-mer frequency, TF over GST control)
CRX
  binding signal: 2.55 fold enrichment (6-mer frequency, TF over GST control)
ETV1
  binding signal: 1.52 fold enrichment (6-mer frequency, TF over GST control)
